Experimental data published in PubChem BioAssay AID1347426 (Functional Genomics Laboratory (NCATS/FGL), 2020).
Hit rate of the full screen: of about 31,000 sequences, about 1,400 (4.5%) were called active. Shown is part of a subset that was picked to be rich in actives. Values without a mark were called inactive.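 Rule for the calls: active = median seed-adjusted z-score above 1 or below -1; inactive = the rest.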

Assay: Novel Modifiers of Survival Motor Neuron (SMN) Protein: Gene Identification via Genome-wide siRNA Screen;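 note: luminescence tracks full-length SMN protein made from the SMN2 reporter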
Settings: HEK293T SMN2-luciferase reporter, siRNA knockdown, 72 h; actives lie on both sides
In short: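 HEK293T cells stably expressing an SMN2 splicing/cDNA-luciferase reporter were reverse-transfected with a druggable-genome siRNA library and read by luminescence at 72 hours; hits defined by MAD score above 1.0 or below -1.0.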
With GAAACCUGCUGAUCUACGATT against CREB3L2 the median seed-adjusted z-score was -0.192. For GCUCUAGGCUUCAAGGCAATT against CTSL3, the median seed-adjusted z-score was 1.07 (active). In the case of AAUCAAAAGGGAGAACUCATT against HS3ST2, the median seed-adjusted z-score is reported as 0.133. GGUUUGAGCUUACUCUUCATT against ACCN5 gave a median seed-adjusted z-score of 0.227. With GCAGUGUACCCGUCAUUAUTT against SEMA4B the median seed-adjusted z-score was 0.185. ACAUCGCCCUUAUUGCUAUTT against FOXS1 gave a median seed-adjusted z-score of 0. For ACCGAGACCUCAAACCUGATT against PSKH1, the median seed-adjusted z-score was -2.03 (active). Sequence GAUUUCUAGGCAUCCCGUATT against ARSA has a median seed-adjusted z-score of 0.0938. With GGACAUGUGCGUCUACCGATT against HOXD13 the median seed-adjusted z-score was 0.116. Sequence GAAUUAUGCUACUCGAGAATT against EIF3A has a median seed-adjusted z-score of -0.689. Work on CGUGAUCAAUAGGAAAAUUTT against CCL8 yielded a median seed-adjusted z-score of 0.436. CCACCAACGAAUACGUCUATT against PRKCSH gave a median seed-adjusted z-score of -0.0512. GGAGGAAACUUCAACUUGUTT against PHF20L1 showed a median seed-adjusted z-score of 0. Sequence GGAACCUACCUGACUAAGATT against ARL9 has a median seed-adjusted z-score of 0.98. With CAAAGUGACCAAGCAGAGATT against SF3A2 the median seed-adjusted z-score was -1.7 (active). For CAGUUUGCUCUAUCAGUAATT against PSTPIP2, the median seed-adjusted z-score was 0.0136. In the case of AGAUCUACAUCGUGAUGAATT against CDC2L1, the median seed-adjusted z-score is reported as -1.14 (active). In the case of CACUGGAGACUUUCGCUUUTT against ZNF813, the median seed-adjusted z-score is reported as 0.127. With GCAUAUGGUUCUGAAGAUATT against GTF2E1 the median seed-adjusted z-score was 1.76 (active). Sequence GGAUCCUUACUUCUUGUCATT against COQ2 has a median seed-adjusted z-score of -0.0121. Work on GCAUGGUAAUUUAUAGUUUTT against NGF yielded a median seed-adjusted z-score of -0.325. Sequence ACAAGAUGUAUCACCUAUATT against ZNF226 has a median seed-adjusted z-score of 0.437. With GCCAGAGUCCUGAUGCACATT against GPR31 the median seed-adjusted z-score was -0.0381. Sequence GAGUCUACCUAAUUCUGGATT against AURKA has a median seed-adjusted z-score of -0.108. In the case of CCUACACGGUCCUUCGUAATT against HEPHL1, the median seed-adjusted z-score is reported as 0.0681. CAGAUGUUAUGGAUAUAAUTT against L2HGDH gave a median seed-adjusted z-score of -0.346. For CCGGGAAAUUGAUUAUGCATT against SIN3B, the median seed-adjusted z-score was 0.509. Sequence CAAAUCCUGUCUAACAAAATT against MYH7 has a median seed-adjusted z-score of 0.659. GGGACAUUUCCAAAUGGAATT against ARL6IP5 gave a median seed-adjusted z-score of -0.202. With GCGAUUGCUUUGAUGGGUATT against LTBP1 the median seed-adjusted z-score was 0.143. GAAAUGGACCAGACACUAATT against POU2F2 gave a median seed-adjusted z-score of 0.163. In the case of GGGCUACCAUCUCCUUUCATT against SLC23A3, the median seed-adjusted z-score is reported as -0.254. For CCCAGAAGAUGACCACUCATT against PDXDC1, the median seed-adjusted z-score was 0.665. For CCUCAUAUGUGGGACAGAATT against USP3, the median seed-adjusted z-score was -0.176. With CUAUGUACCGCUUCACUGATT against MMP9 the median seed-adjusted z-score was -1.15 (active). Sequence CCAUCUUGGUAAUGCCCAUTT against HTR1D has a median seed-adjusted z-score of -0.155. In the case of GCAUGUAUCUGCUUGAUAUTT against ODC1, the median seed-adjusted z-score is reported as -1.64 (active). In the case of GACUUGCCCUUACUGCAAATT against RNF175, the median seed-adjusted z-score is reported as 0.127. With GCCGUUUAAUACCCGAUGATT against RNF125 the median seed-adjusted z-score was 0.204. In the case of GGCUUGAAGUAUGGAAAAATT against QRICH1, the median seed-adjusted z-score is reported as -1.04 (active). With GGACCAGUCUGCCUAUGUATT against NXF5 the median seed-adjusted z-score was -0.396. GGAGUUCGAUGAGACAACATT against FABP3 gave a median seed-adjusted z-score of -0.0786. With GGAUGUUGUUUAUCGAGGATT against MED21 the median seed-adjusted z-score was -1.3 (active). In the case of GGAAACUCUGUUUACGUUATT against BTAF1, the median seed-adjusted z-score is reported as -1.19 (active). In the case of GAAUGCGAUUCACACCUUUTT against CAT, the median seed-adjusted z-score is reported as 0. With GCUCCUGGAGUUAAGCUUATT against SPINK2 the median seed-adjusted z-score was -0.431. With ACAUUGUGGUAGCCUUGUATT against LYN the median seed-adjusted z-score was -0.178. With CUGUUGAAAUGUAAAACGATT against VNN1 the median seed-adjusted z-score was 0.549. For GGACUUAAGCGACAACGCATT against RANGAP1, the median seed-adjusted z-score was -0.0379. UAAUGACCCUAUCUAUAAATT against UGT2B17 showed a median seed-adjusted z-score of -0.0203. Sequence GCAAAGCUAUUGCAUUGAATT against HSDL2 has a median seed-adjusted z-score of -0.0717. CAGCAAUUCGUGGAGCUCATT against STX4 showed a median seed-adjusted z-score of 0.759. GCCCGACUCUCUAAUGGAATT against PRKD3 gave a median seed-adjusted z-score of -0.906. For GAAUGGGUCUUGUAAAUCATT against PPAT, the median seed-adjusted z-score was -1.51 (active). Sequence GGCUGUUCGAGUCCUGAAATT against FMO1 has a median seed-adjusted z-score of 0.323. In the case of CAAACCGAAUAGAAACUUUTT against PSMC1, the median seed-adjusted z-score is reported as -2.23 (active). With GACCGACAUUUGUGAAGAATT against ZNF547 the median seed-adjusted z-score was 0.099. Sequence AAUCGAUCCUCAAUCCUUATT against ZNF676 has a median seed-adjusted z-score of -0.499. Sequence GGGUCUUCGUCAUGCUCUATT against GPR142 has a median seed-adjusted z-score of -0.0636. For GGAAUGAUACCAUACCGAATT against NUP93, the median seed-adjusted z-score was 1.01 (active). Work on AGACUGAACUCCGAACAGATT against SSH3 yielded a median seed-adjusted z-score of -0.0772. Sequence GAAUUCGACCAGUAUUUGATT against SOX7 has a median seed-adjusted z-score of -0.387. For AGACCUACACGGUACGCGUTT against THAP11, the median seed-adjusted z-score was -1.36 (active). Work on UGAACUACGUGACCGCGAATT against ELAVL1 yielded a median seed-adjusted z-score of 0.316. Work on ACUUAGUCAUCAUCAAGUATT against GK yielded a median seed-adjusted z-score of -0.474. GUUAUCCUCUAAUUGAUAATT against B3GALNT1 gave a median seed-adjusted z-score of 0.128. For GGAUGUUUCCUACCUAUAUTT against FOLR1, the median seed-adjusted z-score was -1.31 (active). Work on GAUCGCUACUUACAGGAUATT against CYP51A1 yielded a median seed-adjusted z-score of -0.242. For GACAAUGGGUUAUUCAGGATT against FNTA, the median seed-adjusted z-score was 1.04 (active). For GCACAACACUCGCUCCAAUTT against GLT8D1, the median seed-adjusted z-score was 1.22 (active). For CAAAAGUGUAUAUAAACUUTT against NDUFS6, the median seed-adjusted z-score was -0.0128. Sequence GCAGUUCCUAAAUUUCCGATT against SNX9 has a median seed-adjusted z-score of 0.684. GACUGAAUGAUAUGAAAGATT against RHOQ gave a median seed-adjusted z-score of -0.328. With GGAUAUUGGAUUGCCUAGATT against TCFL5 the median seed-adjusted z-score was 1.52 (active). For GGAUAUAAUGAGAUAUGUUTT against ETF1, the median seed-adjusted z-score was -1.12 (active). With GGCUCUUAAUAUUCGAAUATT against GPR22 the median seed-adjusted z-score was 0.705. Sequence GGAGUCUACUUUACCGGUATT against BPIL2 has a median seed-adjusted z-score of -0.63. GGAUUCAUGAGUCUAUAUATT against SLC25A27 showed a median seed-adjusted z-score of 0.0916. For GGCUGUGCAUAAACGAGAATT against GTF2E1, the median seed-adjusted z-score was 1.76 (active). Sequence GGAGUUUGAGGUAUACCUATT against IL6 has a median seed-adjusted z-score of -0.436. With GUGUAGCACUGACCAAGAATT against RCAN3 the median seed-adjusted z-score was 0.544. For CCAUGACAAUCAACGAGGATT against AMY2A, the median seed-adjusted z-score was -0.266. In the case of GGACUCACCAAAUAGAUCATT against ZNF818, the median seed-adjusted z-score is reported as -0.223. In the case of GACCCACUCUUGAAAGACATT against ZNF304, the median seed-adjusted z-score is reported as -0.44. For CGAAUCAUUUGGGAAUUGATT against IDH1, the median seed-adjusted z-score was 0.421. In the case of ACAUGGACAAUGCCGCAGATT against HSPBP1, the median seed-adjusted z-score is reported as 0.368. Work on GAGUUAUACGAUCCAUGUATT against TXNL4A yielded a median seed-adjusted z-score of -0.42. With CGAAAAGUCUCACAGUGGATT against ZNF563 the median seed-adjusted z-score was 0.00283. With GCCCGAUGCUUUCCACAUUTT against SLC5A9 the median seed-adjusted z-score was 0.15. In the case of CCAAGAUGAGUAUAAAACATT against HRC, the median seed-adjusted z-score is reported as 1.06 (active). GAAAUUUGCGUGUGGAGUATT against TP53 gave a median seed-adjusted z-score of 0.214. For CCCACUAUGCAAAAUGUAATT against PCMT1, the median seed-adjusted z-score was 0.139. Work on CAGGUAUAUCAAUUUUUCATT against PRICKLE3 yielded a median seed-adjusted z-score of 0.0332. GUACCUGCGGGAUUACUCATT against CCT7 gave a median seed-adjusted z-score of -0.246. With GGAGAAGAUACAAAGCGCATT against MED21 the median seed-adjusted z-score was -1.3 (active). With CGAUUGCCCAUCAUCCUGATT against HAO2 the median seed-adjusted z-score was 0.039. With CCAAAAUGUUUCAUCCAAATT against UBE2B the median seed-adjusted z-score was 0.333. Sequence GAGGCUCAAUGUUACACCATT against ACAT1 has a median seed-adjusted z-score of -0.848. For CCAGGUCUCGAAAACCAAATT against EN2, the median seed-adjusted z-score was 0.319. With GGCUAGUAGCUGAACUUCATT against DIMT1L the median seed-adjusted z-score was 0.0156. For CCAAGGAGGUGCACUAUAATT against FHL1, the median seed-adjusted z-score was 0.574. GAAGAAUACAAACAGCAAUTT against CRCP gave a median seed-adjusted z-score of 0. For CGGCCUUGAUAAACUGAAATT against SNAPC3, the median seed-adjusted z-score was -1.72 (active). For GAAGGACAUGUACAAGAAATT against ITPKA, the median seed-adjusted z-score was -0.136. Work on GGAUGAUAGAGGAAUUGUATT against SKIV2L2 yielded a median seed-adjusted z-score of 0.642. Work on CAUUCGAUCUAGCAAAUUATT against TUBB1 yielded a median seed-adjusted z-score of -0.289. Work on GCAGGUACAUGUCUUGUCUTT against SPRY2 yielded a median seed-adjusted z-score of 0.148. GCAGCAUGAGAAUGUCAAATT against GPD1 showed a median seed-adjusted z-score of 0.558.
